Screens: PubChem, several laboratories
AHR activator = human AHR activation; P35869; AHR-responsive luciferase reporter cells, luminescence; activation, % at 5 µM; 2.5% of 320,000 active; AID 2796; in the data active = activation above about 47%;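 also: 0% = vehicle wells and 100% = reference agonist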
Target sequence (P35869 whole entry, looked up): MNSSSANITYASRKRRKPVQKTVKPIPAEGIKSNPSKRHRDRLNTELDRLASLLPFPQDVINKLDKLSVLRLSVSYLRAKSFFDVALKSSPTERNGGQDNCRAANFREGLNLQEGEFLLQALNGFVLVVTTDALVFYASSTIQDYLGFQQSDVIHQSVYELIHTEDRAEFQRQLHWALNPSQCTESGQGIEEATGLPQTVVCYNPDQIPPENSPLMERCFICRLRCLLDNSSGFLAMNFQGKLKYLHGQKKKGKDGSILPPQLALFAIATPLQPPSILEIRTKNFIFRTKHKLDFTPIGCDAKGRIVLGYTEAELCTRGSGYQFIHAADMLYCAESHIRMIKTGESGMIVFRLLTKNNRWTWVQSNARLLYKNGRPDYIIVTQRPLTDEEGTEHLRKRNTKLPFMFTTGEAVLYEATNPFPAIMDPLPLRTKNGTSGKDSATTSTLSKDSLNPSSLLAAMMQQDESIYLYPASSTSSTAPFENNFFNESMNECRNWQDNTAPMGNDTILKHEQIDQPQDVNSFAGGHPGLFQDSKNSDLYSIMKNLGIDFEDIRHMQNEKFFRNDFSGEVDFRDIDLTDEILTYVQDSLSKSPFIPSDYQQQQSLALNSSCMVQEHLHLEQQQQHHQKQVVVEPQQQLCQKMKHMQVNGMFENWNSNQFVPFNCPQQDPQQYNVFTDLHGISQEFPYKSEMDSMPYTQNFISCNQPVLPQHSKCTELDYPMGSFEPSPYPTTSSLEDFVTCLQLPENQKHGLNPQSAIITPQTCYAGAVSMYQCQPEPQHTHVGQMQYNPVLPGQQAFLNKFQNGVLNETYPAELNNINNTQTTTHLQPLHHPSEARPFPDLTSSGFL
rCAG binder = r(CAG) repeat RNA binding | TO-PRO-1 dye displacement fluorescence | inhibition, % at 3 µM | 1.3% of 370,000 active | AID 651821;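 active = inhibition above the plate cutoff, the mean of all test compounds on that plate plus 3 SD, cut at about 35% in these data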;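 also: 0% = DMSO alone and 100% = 100 µM mitoxantrone as full dye displacement; higher means more dye released from RNA so lower well fluorescence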
proKLK7 act = activators of human kallikrein-7 zymogen | P49862 | purified proKLK7, EDANS-DABCYL substrate fluorescence; 100% is mature enzyme control, 0% vehicle | activation, % at 7 µM | 0.9% of 370,000 active;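 active = activation above the mean of all tested compounds plus 3 SD, computed per campaign excluding outliers beyond control limits, cut at about 13% in these data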
ADAM17 inh = inhibits human ADAM17; P78536; recombinant ADAM17, EDANS/DABCYL FRET peptide cleavage; inhibition, % at 6.95 µM; 0.83% of 370,000 active; AID 720648;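 active = inhibition above the mean of compounds lying between control limits plus 3 SD, set per campaign, cut at about 8.5% in these data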;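 also: 0% = DMSO-only wells as the low control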
GRIN3A LBD mod = modulators (binders) of human NR3A ligand-binding domain | NR3A LBD differential scanning fluorimetry, Tm shift; 0% = protein alone, 100% = glycine-bound protein | Tm shift relative to glycine control, % at 25 µM | 2.5% of 340,000 active | AID 1259313;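 active = melting temperature shift of at least 10% of the positive control shift, at one fixed dose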
ADAM10 inh = ADAM10 inhibition, QFRET primary screen; O14672; recombinant ADAM10, EDANS/DABCYL FRET peptide cleavage, 3 h; inhibition, % at 7 µM; 0.62% of 370,000 active; AID 720582;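 active = inhibition above a per-campaign cutoff equal to the mean of compounds falling between control-based bounds plus 3 SD, cut at about 20% in these data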;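 also: 0% = DMSO wells while the 100% control is not disclosed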
ADAM10 confirm = confirmation of inhibitors of human ADAM10; inhibition, % at 6.95 µM; 1% of 2,100 active; shares compounds with ADAM10 inh; AID 743208; ADAM10 QFRET peptide cleavage, EDANS fluorescence;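 active = inhibition above about 20% chosen separately for each screening run, limit read from the data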;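 also: 0% = DMSO wells and 100% = marimastat wells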
ADAM17 counter = ADAM17 inhibition, counter-screen for ADAM10 exosite hits | shares compounds with ADAM10 inh | ADAM17 QFRET peptide cleavage, EDANS fluorescence | inhibition, % at 6.95 µM | 0.5% of 2,100 active | AID 743214;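 active = mean triplicate inhibition above the solvent-only control wells' mean plus 3 SD, cut at about 12% in these data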;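 also: 0% = DMSO wells and 100% = marimastat wells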
ADAM10 ctr = counter-screen for ADAM17 exosite inhibitors: inhibitors of human ADAM10; 47% of 2,900 active; inhibition, % at 6.95 µM; recombinant ADAM10, EDANS/DABCYL FRET peptide cleavage, 3 h; AID 743256; shares compounds with ADAM17 inh;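 active = mean inhibition over the triplicate runs exceeds the activity threshold set in the earlier primary screen, cut at about 20% in these data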;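 also: 0% = DMSO wells and 100% = marimastat wells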
ADAM17 confirm = human ADAM17 inhibition, confirmation; shares compounds with ADAM17 inh; recombinant ADAM17, EDANS/DABCYL QFRET peptide cleavage; 65% of 2,900 active; inhibition, % at 6.95 µM;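 active = mean inhibition across replicates above the hit cutoff set in the primary screen, cut at about 8.5% in these data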;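 also: 0% = DMSO wells and 100% = marimastat wells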
* = called active by the depositor; x = no result shown. In the library only some 7% were active in any assay of this set; here they are far more common.

SMILES | AHR activator | rCAG binder | proKLK7 act | ADAM17 inh | GRIN3A LBD mod | ADAM10 inh | ADAM10 confirm | ADAM17 counter | ADAM10 ctr | ADAM17 confirm
CCOC(=O)c1sc(NC(=O)CN2C(=O)NC3(CC(C)CC(C)(C)C3)C2=O)cc1C (centres undefined) | 2 | 7 | 0 | 13* | 8 | 24* | 1 | 1 | 18 | 14*
CC(NC(=O)C1CCN(C(=O)Nc2ccccc2)CC1)c1ccc(Cl)cc1 (centres undefined) | -1 | 0 | 0 | -7 | 0 | -7 | x | x | x | x
Cc1ccc(O)c(-c2cc(-c3ccccc3C)[nH]n2)c1 | x | 8 | 0 | 9.8* | 4 | 24* | 8 | 3 | 27* | 12*
CCOc1cc(/C=N/O)cc(Br)c1OCc1ccc(Cl)cc1 | 28 | 13 | 1 | 8.9* | 13* | 25* | 6 | 3 | 52* | 21*
C[C@@H](CO)N(Cc1cn(Cc2ccccc2)nn1)S(=O)(=O)c1ccc(F)cc1Br | x | 1 | 0 | -1 | x | -7 | x | x | x | x
Nc1nc(-c2ccco2)nn1C(=O)c1ccc(Cl)cc1 | 2 | 5 | 0 | 5 | -1 | 10 | x | x | x | x
C=CCC[C@H](Cc1ccc(F)cc1)C(=O)OC[C@@H](Cc1c[nH]c2ccccc12)NC(=O)[C@@H](CC=C)CC(=O)NCCO | 2 | -4 | 0 | 17* | -6 | 27* | 5 | 2 | 35* | 17*
CC(C)(C)NC(=O)C(c1ccc(-c2ccccc2)cc1)N(C[C@H]1CC[C@@H]([C@@H]2CC[C@H](CO)O2)O1)C(=O)c1ccc(C(C)(C)C)cc1 (some centres undefined) | x | 7 | 0 | 12* | 3 | 20* | 4 | 1 | 37* | 19*
C=CCC[C@@H](Cc1ccc(F)cc1)C(=O)OC[C@H](Cc1c[nH]c2ccccc12)NC(=O)[C@H](CC=C)CC(=O)N(CCO)Cc1ccccc1 | 0 | 11 | 0 | 12* | 7 | 21* | 11 | 3 | 55* | 27*
CC(C)C[C@@H]1COc2cccc(N3CCCC3)c2S(=O)(=O)N1 | x | -1 | 1 | -4 | x | -8 | x | x | x | x
COc1ccc(C(=O)Nc2nc(CC(=O)NCCc3cccc(OC)c3)cs2)cc1 | 26 | -2 | 0 | 1 | -4 | 4 | x | x | x | x
CCc1nc2oc3ccccc3c(=O)c2c(=O)n1CCOC | 19 | -1 | 0 | -7 | 0 | -6 | x | x | x | x
CC(C)=C[C@H]1C[C@H](C)[C@H]2CC[C@H](C)c3c(O[C@@H]4OC[C@@H](O)[C@H](O)C4O)c(O)c(C)c1c32 (some centres undefined) | 1 | 3 | 1 | 21* | 29* | 30* | 6 | 3 | 15 | 9.1*
COc1ccc(CNC(=O)COC(=O)c2ccc(F)c(S(=O)(=O)N3CCOCC3)c2)cc1 | 1 | 2 | 0 | -4 | 1 | -11 | x | x | x | x
CN(C)S(=O)(=O)c1ccc(NC(=O)c2cc(F)c(F)cc2Cl)cc1 | -4 | 1 | 0 | 3 | 0 | 11 | x | x | x | x
O=C(Nc1ccccc1)OCC1COC(c2ccccc2)(c2ccccc2)O1 (centres undefined) | x | 5 | 0 | 11* | -7 | 25* | 9 | 3 | 24* | 12*
C/C(=N\NC(=O)c1ccccc1C)c1cccnc1 | 33 | 0 | -1 | -5 | 2 | -1 | x | x | x | x
O=C(CSc1nnc(-c2ccccc2)n1-c1ccc(Cl)cc1)Nc1ccc(OCc2ccccc2)cc1 | x | 6 | 1 | 2 | x | 1 | x | x | x | x
Cc1ccc(Nc2nnc(SCC(=O)c3ccc(Br)s3)s2)c(C)c1 | 60* | 10 | 0 | 8.7* | 1 | 24* | 5 | 2 | 13 | 9.9*
CN(CC1COCCO1)C(=O)c1cc(COc2c(F)cccc2F)on1 (centres undefined) | -3 | -9 | 0 | -6 | 3 | -15 | x | x | x | x
COC(=O)[C@]12C[C@H](CC(=O)NCc3ccc(C)o3)C(=O)N(CCc3ccc(OC)c(OC)c3)C1=C[C@H](C(C)C)O[C@@H]2C1CC1 | x | 3 | 0 | -4 | x | -4 | x | x | x | x
Cc1ccc(NS(=O)(=O)c2ccc(NC(=O)CN(c3cc([N+](=O)[O-])ccc3C)S(C)(=O)=O)cc2)c(C)c1 | 21 | 24 | 0 | 11* | 13* | 21* | 4 | 1 | 54* | 28*
O=S(=O)(NCCOCC(F)(F)C(F)F)c1ccc2oc3ccccc3c2c1 | 20 | 9 | 0 | 9.5* | 3 | 29* | 1 | 0 | 32* | 21*
O=C(NCc1cccs1)C1C2C=CC3(CN(Cc4ccccc4)C(=O)C13)O2 (centres undefined) | x | 3 | -1 | 6 | x | -4 | x | x | x | x
COc1ccc(-c2cc(C(F)(F)F)c(C#N)c(SCC(=O)O)n2)cc1OC | 11 | x | x | x | x | x | x | x | x | x
SMILES | AHR activator | rCAG binder | proKLK7 act | ADAM17 inh | GRIN3A LBD mod | ADAM10 inh | ADAM10 confirm | ADAM17 counter | ADAM10 ctr | ADAM17 confirm
COc1ccc(C(=O)NC(=S)Nc2nc(-c3ccc(OC)c(Br)c3)cs2)cc1Br | 1 | 4 | -1 | -2 | 1 | 4 | x | x | x | x
O=C(Nc1ccc2c(c1)OCO2)c1ccc(S(=O)(=O)N2CCCC2)cc1 | 10 | 0 | 0 | -1 | 2 | -6 | x | x | x | x
COC(=O)C1CCCN(C(=O)C2CCN(S(=O)(=O)c3cccs3)CC2)C1 (centres undefined) | x | 3 | 1 | 0 | x | 1 | x | x | x | x
COC(=O)[C@]12C[C@H](CC(=O)NCc3cccs3)C(=O)N(CCC3=CCCCC3)C1=C[C@H](COCc1ccccc1)O[C@@H]2C | x | 8 | 0 | 5 | x | 13 | x | x | x | x
N#CCCN(CCC#N)c1nncs1 | -1 | -1 | 0 | -7 | -2 | -16 | x | x | x | x
Cc1cnc2nc(-c3ccccc3)ccc2c1 | x | 2 | 0 | -2 | x | -10 | x | x | x | x
Oc1ccccc1N=Nc1nc(-c2ccccc2)c(-c2ccccc2)[nH]1 | 5 | 29 | 0 | 9.9* | -5 | 26* | 5 | 2 | 28* | 12*
Cc1[nH]nc(Nc2ccc(O)cc2)c1[N+](=O)[O-] | -4 | 1 | 0 | -1 | -40 | 1 | x | x | x | x
O=C(O)c1cccc(NC(=O)c2ccccc2NC(=O)c2ccccc2F)c1 | 4 | 8 | 0 | 2 | -3 | -6 | x | x | x | x
